Results as given in PubChem BioAssay AID1159580 (chemical genetic matrix, 2015).
Screen size: about 5,500 compounds; about 2,000 (36%) were called active. Another 18% or so got no clear call; they are omitted. Rule as the data show it: active = normalized growth mostly below about 0.91 (no sharp cut-off); inconclusive = no clear call, values can overlap the other calls; inactive = mostly above about 0.92. Some of the results follow.

Assay: chemical genetic growth profiling, strain panel (AID 1159580);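 also: tested at 20 µM; growth read once vehicle control cultures reached saturation at 30 °C; 1 = growth at the plate median or of vehicle wells; lower values mean less growth of the strain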
Conditions: S. cerevisiae deletion strains, growth OD

Measured: normalized growth

NC(N)=NOCC[C@H](N)C(=O)O
inactive: locus YAL013W, strain DEP1, hits give low values 0.991 | locus YAL021C, strain ccr4, hits give low values 1.01 | locus YAL026C, strain drs2, hits give low values 1.01 | locus YAL030W, strain snc1, hits give low values 1 | locus YBL061C, strain skt5, hits give low values 1.02 | locus YBR009C, strain hhf1, hits give low values 1.01 | locus YBR021W, strain FUR4, hits give low values 1 | locus YBR023C, strain chs3, hits give low values 1.02 | locus YBR171W, strain sec66, hits give low values 1.02 | locus YBR229C, strain ROT2, hits give low values 0.993 | locus YBR231C, strain swc5, hits give low values 1.02 | locus YBR279W, strain paf1, hits give low values 1.01 | locus YCL011C, strain gbp2, hits give low values 1.03 | locus YCL016C, strain dcc1, hits give low values 1.01 | locus YCL029C, strain bik1, hits give low values 0.983 | locus YCL061C, strain MRC1, hits give low values 1.01 | locus YCL069W, strain vba3, hits give low values 1.01 | locus YCR088W, strain abp1, hits give low values 1.01 | locus YDL005C, strain med2, hits give low values 1.01 | locus YDL035C, strain GPR1, hits give low values 0.985 | locus YDL040C, strain nat1, hits give low values 1.01 | locus YDL074C, strain BRE1, hits give low values 1.02 | locus YDL101C, strain DUN1, hits give low values 0.99 | locus YDL134C, strain PPH21, hits give low values 0.999 | locus YDL185W, strain tfp1, hits give low values 0.975 | locus YDL192W, strain arf1, hits give low values 0.983 | locus YDR001C, strain nth1, hits give low values 1.01 | locus YDR069C, strain doa4, hits give low values 1.02 | locus YDR101C, strain arx1, hits give low values 1.01 | locus YDR137W, strain rgp1, hits give low values 1.01 | locus YDR150W, strain NUM1, hits give low values 0.984 | locus YDR159W, strain sac3, hits give low values 1.01 | locus YDR162C, strain NBP2, hits give low values 1.02 | locus YDR195W, strain ref2 0.996 | locus YDR297W, strain sur2, hits give low values 1.01 | locus YDR318W, strain mcm21, hits give low values 0.983 | locus YDR334W, strain swr1, hits give low values 1.02 | locus YDR335W, strain msn5, hits give low values 1.01 | locus YDR388W, hits give low values 0.999 | locus YDR392W, strain spt3, hits give low values 1.01 | locus YDR502C, strain sam2, hits give low values 0.995 | locus YEL003W, strain gim4, hits give low values 1.02 | locus YEL037C, strain rad23, hits give low values 1.01 | locus YEL061C, strain CIN8 (second series), hits give low values 1.02 | locus YEL061C, strain CIN8, hits give low values 0.992 | locus YER015W, strain faa2, hits give low values 1.01 | locus YER016W, strain bim1, hits give low values 1.01 | locus YER110C, hits give low values 0.984 | locus YER111C, strain swi4, hits give low values 1.01 | locus YER155C, strain BEM2 (second series), hits give low values 1.01 | locus YER155C, strain BEM2, hits give low values 0.978 | locus YER167W, strain BCK2, hits give low values 0.978 | locus YFR010W, strain ubp6, hits give low values 1.01 | locus YGL078C, strain dbp3, hits give low values 0.994 | locus YGL086W, strain mad1, hits give low values 0.978 | locus YGL167C, strain pmr1, hits give low values 1.01 | locus YGL173C, strain kem1, hits give low values 1 | locus YGL227W, strain vid30, hits give low values 1.02 | locus YGL240W, strain doc1, hits give low values 1.02 | locus YGL248W, strain PDE1, hits give low values 0.994 | locus YGL253W, strain hxk2, hits give low values 1.01 | locus YGR078C, strain PAC10, hits give low values 1.04 | locus YGR135W, strain pre9, hits give low values 1.03 | locus YGR229C, strain SMI1, hits give low values 1.02 | locus YGR252W, strain gcn5, hits give low values 1.01 | locus YHR013C, strain ard1, hits give low values 1.04 | locus YHR027C, strain rpn1, hits give low values 1 | locus YHR030C, strain SLT2, hits give low values 0.978 | locus YHR079C, strain IRE1 (second series), hits give low values 0.985 | locus YHR094C, strain hxt1, hits give low values 0.988 | locus YHR129C, strain ARP1, hits give low values 0.991 | locus YHR142W, strain chs7, hits give low values 1.03 | locus YHR200W, strain rpn10, hits give low values 0.986 | locus YIL066C, strain RNR3, hits give low values 0.979 | locus YIL073C, strain SPO22, hits give low values 0.915 | locus YIL125W, strain kgd1, hits give low values 0.992 | locus YIR030C, strain dcg1, hits give low values 0.98 | locus YJL092W, strain hpr5, hits give low values 1.01 | locus YJL095W, strain BCK1 (second series), hits give low values 1.02 | locus YJL095W, strain BCK1, hits give low values 1.04 | locus YJL115W, strain asf1, hits give low values 1.01 | locus YJL129C, strain trk1, hits give low values 1.03 | locus YJL134W, strain LCB3, hits give low values 0.987 | locus YJL154C, strain vps35, hits give low values 1.01 | locus YJL164C, strain tpk1, hits give low values 1.01 | locus YJL166W, strain qcr8, hits give low values 1.02 | locus YJL168C, strain set2, hits give low values 0.988 | locus YJL187C, strain SWE1 (second series), hits give low values 1.01
